From PubChem BioAssay AID449728 (The Scripps Research Institute Molecular Screening Center, 2010)
Where “and” joins values, the source holds several entries; their conditions need not be identical. Equal entries are not always repeated. The campaign covered roughly 330,000 compounds. About 900 (0.27%) were called active.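 How the source made its calls: active means inhibition above the campaign's mean inhibition across all tested compounds plus 3 SD (cut at about 9.9% in these data); inactive means the rest.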 Only a selection was taken, and actives are over-represented in it overall. A structure can be active in one record and inactive in another.

Assay: E. coli V3065 growth inhibition, primary screen, counter-screen for AddAB inhibitor project, absorbance, OD600 (AID 449728);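 further: uninfected addAB+ strain grown without phage in ampicillin broth; 0% = DMSO wells and 100% = ciprofloxacin 0.95 µg/ml wells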
Conditions: 18 h, at 11.9 µM, stronger effect = higher value

SMILES	inhibition
Cc1cccc(NC(=O)Cn2cc(C(=O)c3ccco3)c3ccccc32)c1	16.6% (active)
COc1ccc(CSc2nnnn2-c2ccc(O)cc2)cc1F	-0.34% (inactive)
CC(=O)Nc1ccc(S(=O)(=O)N(CCc2ccccc2)CC(=O)N/N=C/c2ccc(C(=O)O)cc2)cc1	2.71% (inactive)
O=C(COC(=O)c1cc(S(=O)(=O)N2CCCCC2)ccc1Cl)NCc1ccco1	-0.84% (inactive)
COc1ccc2c(C(=O)c3ccc(C)cc3)n(CCC(N)=O)[n+]([O-])c2c1	-1.03% (inactive)
COc1ccc(C(=O)NCC(=O)N/N=C/c2ccc([N+](=O)[O-])o2)cc1OC	5.52% (inactive)
Cc1ccc(C)c(OCCC(=O)OCC(=O)NC(=O)NCc2ccccc2)c1	0.73% (inactive)
COC(=O)c1ccc(COC(=O)CNC(=O)c2cccc(OC)c2)o1	-0.35% (inactive)
CC(C)(C)N(Cc1ccccc1)C(=O)COC(=O)CCc1c[nH]c2ccccc12	-1.13% (inactive)
C/C(CC(C)C)=N\Oc1nc(C)cc(C)n1	0.81% (inactive)
Cc1nnc(N/N=C/C2CC=CCC2)[nH]c1=O (stereo not drawn)	-0.18% (inactive)
COC(=O)N/N=C/c1ccc(-c2ccc(Cl)c(Cl)c2)o1	0.17% (inactive)
Cc1ccc(-n2c(C)nnc2SCC(=O)NC2CC2)cc1	0.84% (inactive)
COc1cc(OC)cc(-c2c(C#Cc3ccsc3)c3cc(-c4ccc(SC)cc4)ccc3n2C)c1	0.52% (inactive)
O=C(O)c1cccc(NC(=S)N/N=C/c2c[nH]c3ccccc23)c1	0.08% (inactive)
NC(=O)NCCCC(=O)O	-0.17% (inactive)
C=CCn1c(=O)c(C(=O)NCc2ccc3c(c2)OCO3)c(O)c2ccccc21	13.5% (active)
CC(NS(=O)(=O)c1ccc(Cl)cc1)C(=O)Nc1ccc2c(c1)OCCO2 (stereo not drawn)	-2.14% (inactive)
Oc1cccc(/C=N/Nc2ccc(Cl)nn2)c1O	19.4% (active)
COC(=O)c1cc(N2CCNCC2)nc2ccccc12	0.59% (inactive)
CCC1(C)Cc2c(sc3[nH]c(=S)n(Cc4ccccc4)c(=O)c23)CO1 (stereo not drawn)	-1.73% (inactive)
COc1ccc(C(=O)COC(=O)c2ccc3ccccc3n2)cc1	0.25% (inactive)
O=C(NCc1ccncc1)C(=O)NCc1ccco1	-0.95% (inactive)
CCn1cc(S(=O)(=O)c2cccc(C)c2)c(=O)c2cc(F)c(N3CCN(C)CC3)cc21	-4.05% (inactive)

SMILES	inhibition
O=C1c2ccccc2NC(c2ccc(-c3cccc(Cl)c3)o2)N1O (stereo not drawn)	19.2% (active)
O=C(CCCN1C(=O)CCC1=O)Nc1ccc(Cl)c(C(F)(F)F)c1	-1.92% (inactive)
CN(C)CCn1c2c(c(SCC(=O)NCc3ccccc3)nc1=O)CCC2	-1.35% (inactive)
COCCn1c(SCC(=O)Nc2cc(OC)ccc2OC)nc2c(c1=O)SC(C)C2 (stereo not drawn)	-0.66% (inactive)
CC(=O)Oc1ccccc1C(=O)Nc1ncc([N+](=O)[O-])s1	11.2% (active)
O=C(CN1C(=O)COc2ccc(Cl)cc21)N1CCOCC1	1.26% (inactive)
CC(C)(C)N(Cc1ccccc1)C(=O)c1ccncc1	-2.63% (inactive)
COc1ccc2oc(=N)c(C(=O)Nc3ccc(Br)cc3)cc2c1	-1.46% (inactive)
CCOc1ccc(/C=C/C(=O)OCC(=O)c2ccccc2OC)cc1OC	2.19% (inactive)
CCCc1nnc(SCC(=O)Nc2ccc(C(=O)OCC)cc2)o1	-1.1% (inactive)
CC(=O)NC12CC3CC(C1)CC(C(=O)N1CCN(S(=O)(=O)c4cccs4)CC1)(C3)C2	-1.77% (inactive)
CC(C)CC(=O)NC(=S)NNC(=O)c1cccc([N+](=O)[O-])c1	-7.21% (inactive)
O=C(NCCc1c[nH]c2ccccc12)c1cc2ccccc2oc1=O	0.17% (inactive)
CCn1c(=O)c(C(=O)NCc2ccc3c(c2)OCO3)c(O)c2ccccc21	0.18% (inactive)
CCCCCCNC(=O)CSc1nccn1Cc1ccccc1	-3.38% (inactive)
CCCCOc1ccc(CSC(=N)N)cc1[N+](=O)[O-]	10.1% (active)
O=C(/C=C/c1ccc([N+](=O)[O-])o1)NNC(=O)c1ccc(F)cc1	97.9% (active)
O=C(CN1CCN(c2ccccn2)CC1)Nc1ccc(Br)cc1	2.27% (inactive)
COC(=O)c1oc2ccc(Br)cc2c1NC(C)=O	1.03% (inactive)
O=c1ccc2c(-c3ccccc3S(=O)(=O)O)c3ccc(O)c(O)c3oc-2c1O	20.2% (active)
CN1C(=O)c2ccc(C(=O)Nc3ccc(Br)cn3)cc2C1=O	-2.73% (inactive)
O=C1CN(C(=O)COC(=O)c2cnc(Cl)c(Cl)c2)c2ccccc2N1	1.7% (inactive)
Nc1nonc1-n1nnc(C(=O)N/N=C/c2c[nH]c3ccccc23)c1-c1ccccc1	0% (inactive)
Oc1ccc2ccccc2c1N=Nc1nccs1	13.9% (active)

SMILES	inhibition
Cc1cc(C)cc(C(=O)NC2C(=O)N3C(C(=O)O)=C(CSc4nnc(C)s4)CSC23)c1 (stereo not drawn)	-0.85% (inactive)
COc1ccc([C@H]2CC(=O)C=C(/C=C/c3ccccc3)C2)cc1	-0.71% (inactive)
CCCc1nc(SCC(=O)N2CCCC2)c2c(=O)n(C)c(=O)n(C)c2n1	0.51% (inactive)
CCCCCC1CC(COc2ccccc2)OC1=O (stereo not drawn)	-0.64% (inactive)
C=CCn1c(SCC(N)=O)nnc1-c1cc2c(s1)CCC(CC)C2 (stereo not drawn)	1.3% (inactive)
COC(=O)C1=C(C)NC2=C(C(=O)c3ccccc32)C1c1ccc(-c2ccc(C(=O)O)cc2)o1 (stereo not drawn)	1.44% (inactive)
CCCS(=O)(=O)Nc1ccc(-c2cn3c(n2)SCC3)cc1	2.36% (inactive)
O=C(Oc1ccc([N+](=O)[O-])cc1)c1ccc2ccccc2n1	0.89% (inactive)
COc1ccc(Br)cc1/C=N/Nc1ccc(Cl)c(C(=O)O)c1	-3.01% (inactive)
O=C(O)CCCC(=O)Nc1ccc(Oc2cccc(C(F)(F)F)c2)nc1	1.79% (inactive)
CSCCC(NS(=O)(=O)/C=C/c1ccccc1)C(=O)N1CCC(C)CC1 (stereo not drawn)	-0.42% (inactive)
O=C1CN(C(=O)COC(=O)C2CC(=O)N(Cc3ccco3)C2)c2ccccc2N1 (stereo not drawn)	-0.37% (inactive)
CCn1cc(C(=O)NCCO)c(=O)c2cc(F)c(N3CCN(C)CC3)cc21	97.8% (active)
CCC1OC(c2ccc([N+](=O)[O-])cc2)=Nc2ccccc21 (stereo not drawn)	-1.44% (inactive)
C=CCNC(=O)c1csc(-c2ccccc2)n1	-0.67% (inactive)
CCN1/C(=C\c2ccc3ccccc3[n+]2CC)Sc2cc(C)ccc21	15% (active)
COC(=O)N/N=C/c1cn(CCCOc2ccc(C)cc2)c2ccccc12	-2.32% (inactive)
CNC(=O)CN1C(=O)NC(c2ccccc2)(c2ccccc2)C1=O	1.95% (inactive)
O=C1c2ccccc2C(=O)C1c1ccccc1F	1.08% (inactive)
C/[N+]([O-])=C\c1ccc([N+](=O)[O-])o1	15.4% (active)
Brc1ccc(/C=N/N2CCN(C3c4ccccc4-c4ccccc43)CC2)s1	0.91% (inactive)
CC(=O)c1c(Nc2ccccc2)sc(C(=O)c2ccccc2)c1C	1.73% (inactive)
C/C(=C/C(=O)N1CCN(C)CC1)C(=O)O	0.17% (inactive)
CCOC(=O)C1=C(C)N=C2c3ccccc3C(=O)C2C1c1ccc(Br)cc1 (stereo not drawn)	0.42% (inactive)

SMILES	inhibition
O=C(CC(O)(C(F)(F)F)C(F)(F)F)Nc1ccc(Cl)c(Cl)c1	17.7% (active)
COCCCNC(=O)C1CCC(CNS(=O)(=O)c2ccc(OC)cc2)CC1 (stereo not drawn)	-1.01% (inactive)
COc1cc(OC)c2c(c1)OC(=O)CC2c1cc(OC)c(OC)c(OC)c1 (stereo not drawn)	2.5% (inactive)
Cc1nnc(N/N=C/c2ccccn2)[nH]c1=O	12.1% (active)
COc1cccc(-c2sc3ccc(OC)cc3c2-c2ccc(OCCN3CCCCC3)cc2)c1	-0.53% (inactive)
Cc1cnc(C(=O)OCC(=O)NCCCc2ccccc2)cn1	-0.78% (inactive)
O=C(Nc1cccc2c1N(C(=O)c1ccco1)CCC2)c1ccco1	0.81% (inactive)
Cc1cc(C(=O)N/N=C/c2ccccn2)c2ccccc2n1	-0.17% (inactive)
CC(C)C(C(=O)NCc1ccco1)N(CC1CCCO1)C(=O)CNS(=O)(=O)c1ccc(F)cc1 (stereo not drawn)	0.85% (inactive)
CO/N=C(\C(=O)N[C@@H]1C(=O)N2C(C(=O)O)=C(COC(C)=O)CS[C@H]12)c1csc(N)n1 (stereo in doubt)	98.5% (active) and 97.8% (active) and -0.69% (inactive)
Cc1cccc(NC(=O)c2ccc([N+](=O)[O-])o2)c1	27.2% (active)
O=C(NNC(=O)C1CCCC1)c1ccc(F)cc1	-1.97% (inactive)
O=C(/C=C/c1ccccc1Cl)Nc1ccc(S(=O)(=O)Nc2ncccn2)cc1	0.84% (inactive)
CC(=O)c1c(C)n([O-])c2ccccc2[n+]1=O	30.7% (active)
Cc1ccc(SCc2c(C(=O)N/N=C/c3cccnc3)nnn2-c2nonc2N)cc1	1.61% (inactive)
Cn1ccc(=Nc2ccc(NC(=O)c3ccc(N=c4ccn(C)c5ccc([N+](=O)[O-])cc45)cc3)cc2)cc1	103% (active)
CCCn1nc(Oc2nc(NC(C)C)nc(N(C)C)n2)ccc1=O	-1.48% (inactive)
COc1ccc(-c2ccc(CCC(=O)O)n2NC(=O)c2ccc(C(C)(C)C)cc2)cc1	2.02% (inactive)
Cc1ccc(NC(=O)CCCNC(=O)c2ccc(Cl)cc2)cc1S(=O)(=O)N1CCOCC1	-1.94% (inactive)
Cc1ccc(CN2CCC(N3CCC(C(=O)NCC4CCCO4)CC3)CC2)o1 (stereo not drawn)	-1.01% (inactive)
CCCC(=O)OCC(=O)Nc1cc(Cl)ccc1[N+](=O)[O-]	0.59% (inactive)
